Results published in PubChem BioAssay (NCI).
This is part of a sample that, as a whole, favours compounds with a hit. Of some 83,000 tested, about 20% had one in any assay.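 Values shown are percent growth following 48 h exposure of cells in 96-well plates to a single concentration of compound; below 10 was considered active.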 Values without a mark were called inactive. Activity calls are given as the source filed them.

Columns and labels:
Assay in all cases: NCI-60 one-dose screen, 48 h (100 = growth as untreated, 0 = no growth, -100 = all killed)
Details in all cases: 10 µM unless noted
NCI-H23 lung = system: NCI-H23 lung
NCI-H226 lung = system: NCI-H226 lung
NCI-H322M lung = system: NCI-H322M lung
HOP-62 NSCLC = system: HOP-62 NSCLC
NCI-H460 lung = system: NCI-H460 lung
786-0 renal = system: 786-0 renal
MDA-MB-231 breast = system: MDA-MB-231 breast
SF-268 CNS = system: SF-268 CNS
SF-539 CNS = system: SF-539 CNS
M14 melanoma = system: M14 melanoma
PC-3 prostate = system: PC-3 prostate
UACC-62 melanoma = system: UACC-62 melanoma
SK-MEL-28 melanoma = system: SK-MEL-28 melanoma
UO-31 renal = system: UO-31 renal
OVCAR-5 ovarian = system: OVCAR-5 ovarian
OVCAR-3 ovarian = system: OVCAR-3 ovarian
NCI/ADR-RES ovarian = system: NCI/ADR-RES ovarian
SW-620 colon = system: SW-620 colon
MCF7 breast = system: MCF7 breast
KM12 colon = system: KM12 colon

| SMILES | growth (NCI-H23 lung) | growth (NCI-H226 lung) | growth (NCI-H322M lung) | growth (HOP-62 NSCLC) | growth (NCI-H460 lung) | growth (786-0 renal) | growth (MDA-MB-231 breast) | growth (SF-268 CNS) | growth (SF-539 CNS) | growth (M14 melanoma) | growth (PC-3 prostate) | growth (UACC-62 melanoma) | growth (SK-MEL-28 melanoma) | growth (UO-31 renal) | growth (OVCAR-5 ovarian) | growth (OVCAR-3 ovarian) | growth (NCI/ADR-RES ovarian) | growth (SW-620 colon) | growth (MCF7 breast) | growth (KM12 colon) |
| --- | --- | --- | --- | --- | --- | --- | --- | --- | --- | --- | --- | --- | --- | --- | --- | --- | --- | --- | --- | --- |
| CN1CC2CCC(C1)C2=O | 106% | 103% | 88.4% | 84.4% | 104% | 97.1% | 124% | 106% | 105% | 98.2% | 92.9% | 110% | 113% | 62.7% | 103% | 106% | 106% | 104% | 102% | 115% |
| ClCCN(CCCl)c1nc(Cl)c(C2CC(c3ccc(Cl)cc3)=NN2c2cc(Cl)cc(Cl)c2)s1 (configuration not stated) | 94.1% | 99.9% | 102% | 98.4% | 101% | 103% | 107% | 102% | 118% | 95.8% | 93.6% | 82.7% | 121% | 91.3% | 108% | 108% | 114% | 99.2% | 95.1% | 108% |
| CC1(C)N=C(N)N=C(N)N1c1ccc(CCCCc2ccc(Cl)cc2S(=O)(=O)F)c(Cl)c1 | 25.6% | 30.6% | 34.2% | 33.4% | 8.45% (active) | 20.4% | 27.4% | 25.2% | 19.6% | 18% | 21.3% | 22.5% | 37.8% | 60.7% | 31.4% | 25.2% | 53.3% | 11.9% | 13.3% | 15.7% |
| C=C=[CH][Sn]([c]1ccccc1)([c]1ccccc1)[c]1ccccc1 | -43.3% (active) | -40.4% (active) | -15.6% (active) | -63.6% (active) | -78.8% (active) | -81.2% (active) | -53.3% (active) | -69% (active) | -29.9% (active) | -66.1% (active) | -50.5% (active) | -62.3% (active) | -56.8% (active) | -84.3% (active) | -60.3% (active) | -94% (active) | – | -74.8% (active) | -52.5% (active) | -84.8% (active) |
| O=[N+]([O-])c1ccccc1N1CCNCC1 | 96.4% | 107% | 96% | 89.4% | 109% | 94.1% | 114% | 95.2% | 99.8% | 97.8% | 103% | 95.8% | 104% | 84.6% | 94% | 101% | 93.6% | 104% | 105% | 101% |
| C[CH2][Sn]([CH2]C)([CH2]C)[NH]S(=O)(=O)c1ccc(C)cc1 | 96.4% | 116% | 111% | 121% | 107% | 109% | 107% | 108% | – | 108% | 111% | 100% | 111% | 86.9% | 114% | 113% | 104% | 101% | 103% | 105% |
| COC1=CC(=O)OC(CCc2ccc3c(c2)OCO3)C1 (configuration not stated) | 121% | 105% | 132% | 106% | 103% | 112% | 114% | 101% | 103% | 104% | 106% | 107% | 117% | 101% | 101% | 122% | 120% | 102% | 86.9% | 109% |
| O=C1NC(=S)NC(=O)C1=Cc1ccccc1 | 86.2% | 98.3% | 119% | 101% | 104% | 123% | 104% | 110% | 103% | 108% | 96.3% | 106% | 122% | 87.7% | 100% | 121% | 97.7% | 96% | 93.2% | 109% |
| CC(=O)C1C(=O)N(C)C(=O)N(C)C1=O | 121% | 95.4% | 107% | 98.6% | 102% | 107% | 117% | 113% | 92% | 110% | 94.9% | 110% | 106% | 96.1% | 99.7% | 112% | 113% | 103% | 99.7% | 107% |
| Cc1ccc(N)cc1[As]=[As]c1cc(N)ccc1C (configuration not stated) | -56.4% (active) | -93.2% (active) | 50.3% | 14.9% | 60.4% | -89.3% (active) | -92.6% (active) | -83.6% (active) | -94.5% (active) | -72.2% (active) | -89.9% (active) | -90.4% (active) | -94.2% (active) | -99.7% (active) | -90.6% (active) | -92.6% (active) | 53.8% | -57% (active) | -74.9% (active) | 65.7% |
| CCC(C)[C@H]1O[C@]2(C=C[C@@H]1C)C[C@@H]1C[C@@H](C/C=C(\C)[C@@H](OC3C[C@H](OC)C(O[C@H]4C[C@H](OC)[C@@H](O)[C@H](C)O4)[C@H](C)O3)[C@@H](C)/C=C/C=C3\CO[C@@H]4[C@H](O)C(C)=C[C@@H](C(=O)O1)[C@]34O)O2 (some centres not stated) | 5.82% (active) | -15.6% (active) | 25.7% | -6% (active) | -34.5% (active) | 0.269% (active) | -58.2% (active) | 1.66% (active) | -71.6% (active) | -46.7% (active) | -5.32% (active) | -35% (active) | -82.4% (active) | 10.1% | -31.8% (active) | -72.3% (active) | 7.16% (active) | -72% (active) | 10.4% | -12.3% (active) |
| COc1ccc(C2=NN(c3ccccc3)C(c3sc(N(CCCl)CCCl)nc3Cl)C2)cc1 (configuration not stated) | 76.7% | 76.2% | 92.7% | 80.1% | 99% | 103% | 68.4% | 86.8% | 104% | 93.6% | 69.5% | 65.1% | 97.9% | 78.6% | 90.1% | 93.3% | 95.7% | 92.5% | 87.3% | 81.4% |
| CC1COC(=O)C1 (configuration not stated) | 104% | 96.7% | 100% | 99.6% | 102% | 95.1% | 120% | 109% | 96.4% | 102% | 102% | 106% | 103% | 90.4% | 102% | 107% | 106% | 97.8% | 93.8% | 99.8% |
| CCCCn1cc(C(=O)/C(C#N)=C/c2cc3ccccc3nc2Cl)c2cc(OC)ccc21 | 92.8% | 84.3% | 98% | 86.1% | 101% | 97% | 87.8% | 83.1% | 89% | – | 87.7% | 81.4% | 107% | 61.6% | 102% | 78.6% | 91.7% | 44.7% | 72% | 94.5% |
| CC(/C=N/N=C(N)N)=N/N=C(N)N | 95.3% | 97.4% | 34.9% | 81.1% | 66.2% | 70.4% | 102% | 72.9% | 73.9% | 92.4% | 108% | 93.6% | 96.4% | 69.9% | 84.4% | 79.8% | 74.3% | 98.5% | 98.1% | 73.1% |
| CCCCN(CCCC)CC(O)c1ccccc1 (configuration not stated) | 100% | 113% | 105% | 114% | 110% | 103% | 104% | 114% | 114% | 100% | 111% | 105% | 103% | 100% | 93.6% | 108% | 105% | 102% | 105% | 104% |
